Compound activity (PubChem)
Compounds with a hit are over-represented: about 1.5% of the library has one in this group of screens.
Beta2AR agonist – agonists of human beta-2 adrenergic receptor inducing internalization | Am2.2-beta2AR cells, FAP receptor internalization, flow cytometry | response, % (concentration not given with the values) | 0.43% of 340,000 active;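 active means response above a set limit, near 3 SD of response in nonfluorescent compounds, cut at about 42% in these data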
NTR1 ag – activates human neurotensin receptor 1. 0.17% of 330,000 active. activation, % at 20 µM. NTR1-U2OS beta-arrestin-GFP spot imaging, agonist mode. AID 493036. P30989;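 active means activation at or above 40% of the spot to cytoplasm intensity ratio, with at least 20 cells analyzed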;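 further: 0% = DMSO without peptide and 100% = 100 nM NTR1 peptide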
Target sequence (P30989 whole entry, looked up): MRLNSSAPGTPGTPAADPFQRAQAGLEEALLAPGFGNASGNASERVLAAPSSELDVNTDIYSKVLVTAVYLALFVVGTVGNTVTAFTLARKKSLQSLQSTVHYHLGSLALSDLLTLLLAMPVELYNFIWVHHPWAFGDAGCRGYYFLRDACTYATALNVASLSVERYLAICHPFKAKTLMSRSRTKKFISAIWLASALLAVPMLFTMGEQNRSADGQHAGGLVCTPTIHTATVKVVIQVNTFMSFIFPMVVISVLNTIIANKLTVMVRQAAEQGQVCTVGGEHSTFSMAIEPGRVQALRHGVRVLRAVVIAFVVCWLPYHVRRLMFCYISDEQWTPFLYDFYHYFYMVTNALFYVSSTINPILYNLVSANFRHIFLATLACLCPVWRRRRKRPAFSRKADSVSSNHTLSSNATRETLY
TLR4 MyD88 comp – TLR4-MyD88 interaction inhibition in cells; HeLa CL3-4 TLR4/MyD88 BLA complementation, FRET ratio; 0.18% of 200,000 active; inhibition, % at 8.4 µM; in the data active means inhibition above about 25%;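 further: 0% = vehicle and 100% = reference inhibitor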
TLR9-MyD88 inh – TLR9-MyD88 interaction inhibition | Q9NR96+Q99836 | CHO BLA complementation TLR9-MyD88, CCF4 FRET ratio | inhibition, % at 4.98 µM | 0.21% of 340,000 active;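 active means inhibition above the mean over all tested compounds plus 3 SD, cut at about 21% in these data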;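 further: 0% = DMSO only wells and 100% = clavulanate BLA inhibitor control wells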
ABHD5 PLIN5 PPI – blocks binding of human ABHD5 to perilipin-5. 0.78% of 360,000 active. Split G. princeps luciferase complementation, luminescence, 4 h. Q00G26+Q8WTS1. inhibition, % at 4 µM;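 active means inhibition above the mean inhibition across every tested compound plus 3 SD, cut at about 22% in these data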;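 further: 0% = DMSO only wells and the 100% control is not disclosed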
NOD2-RIPK2 inh – inhibitors of human NOD2-RIPK2 interaction; O43353; CHO BLA complementation NOD2-RIPK2, CCF4 ratio; inhibition, % at 4.98 µM; 0.38% of 360,000 active; in the data active means inhibition above about 21%;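 further: 0% = vehicle only and 100% = reference blocker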
NTR1 ag confirm – confirmation of agonists of human NTR1; 38% of 480 active; shares compounds with NTR1 ag; NTR1-U2OS beta-arrestin-GFP translocation imaging; activation, % at 20 µM;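 active means mean activation at 20 µM of at least 40%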;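 further: 0% = DMSO without peptide and 100% = 100 nM NTR1 peptide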
Beta2AR ag CP1 – human beta-2 adrenergic receptor agonism, cherry pick. shares compounds with Beta2AR agonist. Am2.2-beta2AR cells, FAP surface receptor, flow cytometry; active compounds read low. percent response (surface receptor), % at 10 µM. 25% of 1,100 active. AID 540358;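 active means surface receptor percent response at or below 58%, roughly 3 SD from nonfluorescent compounds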
FAP fluor counter – fluorescence artifact in beta-2AR agonist FAP counterscreen. 1,100 tested, under 10 active. calls only at 10 µM. Am2.2 cells, FAP fluorogen flow cytometry; active compounds read low. shares compounds with Beta2AR agonist;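 active means percent response below a set limit in fluorescence channel 1 and below 50% in channel 8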
TLR9-MyD88 conf – confirmation of human TLR9-MyD88 binding inhibitors. AID 540250. 51% of 680 active. CHO TLR9/MyD88 BLA complementation, CCF4 FRET ratio. inhibition, % at 4.98 µM. shares compounds with TLR9-MyD88 inh;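 active means mean inhibition across three repeats above about 21% taken from the earlier screen, limit read from the data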;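 further: blue over green emission ratio reports constitutive TLR9 MyD88 association via BLA complementation; 0% = DMSO vehicle wells and 100% = clavulanate BLA inhibitor wells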
BLA counter-1 – beta-lactamase reporter inhibition, counter-screen artifact; shares compounds with TLR9-MyD88 inh; CHO-BLA cells, CCF4 FRET ratio, BLA reporter; inhibition, % at 4.98 µM; 7% of 680 active; AID 540251;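 active means mean inhibition above a 50% cutoff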;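 further: counterscreen of TLR9-MyD88 hits on CMV-driven BLA in CHO-K1 cells; 0% = DMSO alone and 100% = clavulanate blocking BLA; higher means less blue over green ratio so more BLA blockade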
TLR9 CHO tox – CHO cell toxicity counter-screen for TLR9-MyD88 inhibitors; shares compounds with TLR9-MyD88 inh; TLR9-MyD88 CHO cells cytotoxicity, luminescence; inhibition, % at 4.98 µM; 39% of 680 active; in the data active means inhibition above about 11%
ABHD5-PLIN5 conf – ABHD5-PLIN5 interaction inhibition, confirmed. shares compounds with ABHD5 PLIN5 PPI. biochemical ABHD5-PLIN5 interaction, luminescence. inhibition, % at 4 µM. 67% of 2,200 active; in the data active means inhibition above about 23%;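 further: 0% = DMSO vehicle wells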
HNF4 counter – counter-screen for ABHD5-PLIN5 inhibitors: HNF4 split-luciferase. HNF4 dimerization, luminescence, biochemical. AID 651674. 77% of 2,200 active. shares compounds with ABHD5 PLIN5 PPI. inhibition, % at 4 µM;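 active means mean inhibition across replicate wells exceeding the computed hit threshold, cut at about 13% in these data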;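 further: light from luciferase halves that rejoin when HNF4 fusion proteins dimerize; 0% = DMSO only wells and the 100% control is not given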
NOD2 RIPK2 conf – NOD2-RIPK2 interaction inhibition confirmed | CHO cells, NOD2-RIPK2 BLA complementation, CCF4 FRET | inhibition, % at 4.98 µM | shares compounds with NOD2-RIPK2 inh | 70% of 1,200 active;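 active means mean inhibition across replicates above a set limit taken from the earlier primary screen, cut at about 21% in these data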;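 further: 0% = DMSO-only wells and the high end = clavulanate BLA-blocked wells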
BLA counter-2 – hits BLA reporter in NOD2-RIPK2 inhibitor counterscreen; shares compounds with NOD2-RIPK2 inh; CHO BLA reporter, CCF4 FRET ratio; inhibition, % at 4.98 µM; 57% of 1,200 active; AID 624371;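 active means mean inhibition above the low-control mean inhibition plus three low-control SD, cut at about 11% in these data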;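 further: 0% = DMSO only wells and 100% = clavulanate high control wells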
An asterisk follows results filed as active.

Results for CN1CCC(OC(=O)C2c3ccccc3Oc3ccccc32)CC1 ?
Beta2AR agonist: -4; NTR1 ag: -5; TLR4 MyD88 comp: -2; TLR9-MyD88 inh: -1; ABHD5 PLIN5 PPI: 7; NOD2-RIPK2 inh: -4

Results for C[CH2][Hg][S]c1ccccc1C(=O)O ?
Beta2AR agonist: 35; NTR1 ag: 97*; TLR9-MyD88 inh: 52*; ABHD5 PLIN5 PPI: 28*; NOD2-RIPK2 inh: active; NTR1 ag confirm: 95*; TLR9-MyD88 conf: 48*; BLA counter-1: 5; TLR9 CHO tox: 97*; ABHD5-PLIN5 conf: 49*; HNF4 counter: 83*; NOD2 RIPK2 conf: active; BLA counter-2: 6

Results for CCCCCn1c(N)c(C(=O)NCCN2CCOCC2)c2nc3ccccc3nc21 ?
Beta2AR agonist: 9; NTR1 ag: 8; TLR4 MyD88 comp: -17; TLR9-MyD88 inh: -18; ABHD5 PLIN5 PPI: 5; NOD2-RIPK2 inh: -9

How did CCC(C)C1NC(=O)C(NC(=O)C(CC(C)C)N(C)C(=O)C2CCCN2C(=O)C(C)O)C(C)OC(=O)C(Cc2ccc(OC)cc2)N(C)C(=O)C2CCCN2C(=O)C(CC(C)C)NC(=O)[C@H](C)C(=O)[C@H](C(C)C)OC(=O)CC1O (some centres not stated) do in these assays?
Beta2AR agonist: 42*; TLR9-MyD88 inh: -24; ABHD5 PLIN5 PPI: 1; NOD2-RIPK2 inh: 12

How did COc1ccc2c3c([nH]c2c1)C(C)=NCC3 do in these assays?
Beta2AR agonist: -66; NTR1 ag: -2; TLR4 MyD88 comp: 7; TLR9-MyD88 inh: -1; ABHD5 PLIN5 PPI: 5; NOD2-RIPK2 inh: 2

Results for O=c1c2ccccc2nc(Cc2cccc([N+](=O)[O-])c2)n1-c1ccc(O)cc1 ?
Beta2AR agonist: -29; NTR1 ag: 0; TLR9-MyD88 inh: -10; ABHD5 PLIN5 PPI: 2; NOD2-RIPK2 inh: -6

Results for Nc1c(C(=O)NCc2ccco2)c2nc3ccccc3nc2n1Cc1ccc(F)cc1 ?
Beta2AR agonist: -1; NTR1 ag: 1; TLR4 MyD88 comp: -39; TLR9-MyD88 inh: -3; ABHD5 PLIN5 PPI: 6; NOD2-RIPK2 inh: -10
